PubChem BioAssay AID585 (National Center for Advancing Translational Sciences (NCATS), 2007)
Among all 71,000 compounds or so, about 1,300 (1.8%) were called active. Entries that show only a call come without a potency. The call rests on the fitted dose curve. The full list was thinned out, with actives kept by preference.

biological target: Beta-lactamase (Escherichia coli (strain K12)) (UniProt P00811); assay: Promiscuous and Specific Inhibitors of AmpC Beta-Lactamase (assay without detergent); settings: AmpC nitrocefin hydrolysis, absorbance 480 nm, no detergent; series mostly up to 28.7 µM
Description: NIH Molecular Libraries Screening Centers Network [MLSCN]
NIH Chemical Genomics Center [NCGC]
PI Name: Shoichet, Brian K.
This aggregation profiling approach exploits the sensitivity of aggregate formation to detergent. Inhibition of b-lactamase is measured in the presence and absence of 0.01% Triton X-100. See Pubchem assay "Promiscuous and Specific Inhibitors of AmpC Beta-Lactamase (assay with detergent)" for related screen. Compounds that inhibit only in the absence of detergent are considered likely promiscuous aggregators.
A screen of 1,030 compounds was performed in Brian Shoichet's lab in 96-well format. AmpC activity was measured by following the absorbance at 480 nm. Nitrocefin is a chromogenic substrate: while nitrocefin is yellow (lmax 390 nm), the product of its hydrolysis is red (lmax 486 nm, 17,000 M-1). AmpC beta lactamase was provided by Brian Shoichet and Brian Feng, UCSF.
NCGC Assay Protocol Summary:
20 mM phosphate buffer, pH 7.0
Triton X-100: No Detergent screen: 0.0001%, Detergent screen: 0.01%.
Buffer in columns 3 and 4 as negative control (no enzyme).
5.3 nM AmpC in columns 1, 2, 5-48. Titration of UCSF compound 9 control (from 10 mM, then 1:2) pin-transferred to column 2. Column 1 is neutral (100% activity).
Six uL of reagents were dispensed to 1536-well Greiner black clear bottom plates. Compounds and controls (23 nL) were transferred via Kalypsys PinTool. The plates were incubated for 15 min at room temperature, and then 2 uL of 800 uM solution of nitrocefin was added to start the reaction. The plates were immediately transferred to and read every 20 seconds for 4 min on ViewLux (Perkin-Elmer) High-throughput CCD imager using 480 nm absorbance protocol. During dispense, reagent bottles were kept submerged into 4 deg C water bath.
Keywords: NIH Roadmap, MLSCN, MLI, MLSMR, qHTS, NCGC, AmpC Beta-Lactamase, Aggregation.
Potency means the concentration at half of the fitted maximal effect.

Sequence of Beta-lactamase (Escherichia coli (strain K12)) (P00811 whole entry, looked up): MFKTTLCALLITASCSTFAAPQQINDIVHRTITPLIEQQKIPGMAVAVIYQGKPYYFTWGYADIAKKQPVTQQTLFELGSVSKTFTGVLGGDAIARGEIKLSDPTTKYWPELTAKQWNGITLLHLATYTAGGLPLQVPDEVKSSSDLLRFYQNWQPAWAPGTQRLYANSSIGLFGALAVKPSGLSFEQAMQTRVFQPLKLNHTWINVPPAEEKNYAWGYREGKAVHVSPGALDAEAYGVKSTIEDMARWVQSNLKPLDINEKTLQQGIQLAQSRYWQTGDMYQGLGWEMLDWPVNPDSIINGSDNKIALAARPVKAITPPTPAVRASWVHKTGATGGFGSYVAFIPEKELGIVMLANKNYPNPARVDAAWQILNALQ

SMILES | Potency
CCOC(=O)CNC(=O)CSc1nnc(COc2ccc(Cl)cc2)n1CC | inactive
Cc1cc(C)c(C#N)c(SCc2ccc3c(c2)OCO3)n1 | inactive
COc1ccc(CCn2nnnc2C(c2ccccc2)N2CCN(C)CC2)cc1OC (configuration not stated) | inactive
CCOC(=O)CSc1nc2c(sc(=S)n2CCc2ccccc2)c(=O)n1Cc1ccco1 | inactive
O=c1cc(Cn2nnc(-c3ccc(Cl)cc3)n2)nc2sccn12 | inactive
O=C(Cn1c(=S)nc2ccccn21)N1CCc2ccccc2C1 | inactive
COc1cccc2c(=O)n(CC(=O)N3CCCCCC3)ccc12 | inactive
Cc1nc2ccc(S(=O)(=O)NCC(=O)NCCN3CCCCC3C)cc2s1 (configuration not stated) | inactive
O=C(NCc1ccc2c(c1)OCO2)C1CCCN(S(=O)(=O)c2cccs2)C1 (configuration not stated) | 3.98 µM [single pt active] (active)
COC(=O)c1c(NC(=O)CSc2nc3c(c(=O)n(C)c(=O)n3C)n2C(C)C)sc(C)c1C | inactive
CC1=CC(=O)C2=C(C)C[C@H](O)[C@@H]3[C@@H](OC(=O)[C@H]3C)[C@H]12 | inactive
CCOc1ccc(C(C)C)cc1S(=O)(=O)n1nc(C)cc1C | inactive
CC1(C)S[C@@H]2[C@@H](NC(=O)[C@@H](N)c3ccccc3)C(=O)N2[C@H]1C(=O)O | 0.0501 µM (active)
O=C(CCCn1c(SCC(=O)c2ccc(F)cc2)nc2ccccc2c1=O)NCc1ccco1 | inactive
Cc1noc(C)c1S(=O)(=O)N(CC(=O)Nc1ccc2c(c1)OCCO2)c1ccc(C(C)C)cc1 | inactive
O=C(c1ccco1)N1CCN(C(=O)C2c3ccccc3Oc3ccccc32)CC1 | inactive
O=C(NC1CCCCC1)C1CCCN(S(=O)(=O)c2cccs2)C1 (configuration not stated) | inactive
c1ccc2c(c1)OCC(CNc1ncnc3nc[nH]c13)O2 (configuration not stated) | inactive
c1ccc(Nc2nc(-c3ccncc3)cs2)nc1 | inactive
CC(C)NC(=O)N1CC[C@@]2(CCCN(C(=O)c3cccn3C)C2)C1 | inactive
Cc1nc(-c2ccc(NC(=O)c3cccs3)cc2)cs1 | inactive
O=C(CSc1nc2cc3c(cc2c(=O)n1CCC1=CCCCC1)OCO3)NCc1ccco1 | 12.6 µM (active)
N#CCCN1CCN(S(=O)(=O)c2ccc(S(=O)(=O)NC3CCCCC3)cc2)CC1 | inactive
CCOc1ccc(Cn2nnc(C(=O)NCc3ccccc3)c2N)cc1 | 3.16 µM [single pt active] (active)
Cc1ccc(S(=O)(=O)N2CC(=O)Nc3ccccc32)cc1C | inactive
COc1cccc(NC(=O)C2CCCN2C(=O)OCc2ccccc2)c1 (configuration not stated) | inactive
Cc1noc(C)c1S(=O)(=O)N1CCCC(C(=O)Nc2nccs2)C1 (configuration not stated) | 3.98 µM [single pt active] (active)
